# Laboratory results reported in PubChem BioAssay (NCATS).
# Unmarked numbers belong to inactive results. Inconclusive results are not listed. The source made the active and inactive calls. The call rests on the fitted dose curve; in most records, active means well fitted curve in the direction sought with a large enough effect; inconclusive means small, poorly fitted or top-dose-only effect, or another doubt; inactive means no such curve, though single readings can be large; an effect the other way counts as inactive or inconclusive.
# Target: Arylsulfatase A (Homo sapiens) (UniProt P15289)
# Sequence (P15289 whole entry, looked up): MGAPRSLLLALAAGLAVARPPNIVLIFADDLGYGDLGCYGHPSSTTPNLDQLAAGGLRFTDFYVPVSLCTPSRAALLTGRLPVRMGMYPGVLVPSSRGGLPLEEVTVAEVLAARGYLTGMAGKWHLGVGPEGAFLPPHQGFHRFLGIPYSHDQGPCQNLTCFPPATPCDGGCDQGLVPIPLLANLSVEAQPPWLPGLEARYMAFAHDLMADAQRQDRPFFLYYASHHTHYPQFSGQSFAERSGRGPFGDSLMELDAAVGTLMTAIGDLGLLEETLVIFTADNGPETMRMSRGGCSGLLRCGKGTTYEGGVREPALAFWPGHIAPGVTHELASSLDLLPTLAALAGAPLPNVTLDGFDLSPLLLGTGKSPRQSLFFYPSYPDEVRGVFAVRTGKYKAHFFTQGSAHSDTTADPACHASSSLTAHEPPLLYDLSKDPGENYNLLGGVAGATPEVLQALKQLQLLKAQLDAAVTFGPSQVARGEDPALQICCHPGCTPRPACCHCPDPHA
# Assay: qHTS screen for enhancers of Arylsulfatase A (ASA1): LOPAC Validation Assay (AID 720538); on activity change, positive = activation: 0% is about no effect
# Conditions: ASA enzyme activity, LOPAC qHTS enhancer assay; series mostly up to 57.5 µM; activity change, positive = activation: at the top concentration
# Method in brief: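 SV40-transformed skin fibroblasts from an MLD patient (ASA-I179S) were treated with compounds for 48h at 37 degree C, then lysed with 0.5mM pNCS final substrate for 14h at room temperature; NaOH stop, fluorescence read (Ex=525 nm; Em=598 nm).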
Compound,"activity change, positive = activation [%]",outcome
CC(NC(C)(C)C)C(=O)c1cccc(Cl)c1 (stereo not drawn),-21.3,–
CCC1(c2ccc(N)cc2)CCC(=O)NC1=O (stereo not drawn),–,inactive
CC(C)N(CCC(C(N)=O)(c1ccccc1)c1ccccn1)C(C)C (stereo not drawn),–,inactive; inhibitor; fitted 0.1901 uM
COc1ccc2c(c1OC)C(=O)O[C@H]2[C@@H]1c2cc3c(cc2CCN1C)OCO3,–,inactive
CCCCC/C=C\C/C=C\C/C=C\C/C=C\CCCC(=O)NCC(=O)O,-278,–
CN=C(NC#N)NCCSCc1nc[nH]c1C,–,inactive; inhibitor; fitted 6.3096 uM
C=C(C)[C@H]1CN[C@H](C(=O)O)[C@H]1CC(=O)O,-15,–
Cn1c(=O)c2[nH]cnc2n(C)c1=O,-56.7,–
O=c1[nH]oc2c1CCNC2,-2.62,–
CCC1(C)CC(=O)NC1=O (stereo not drawn),-11.2,–

# System: not listed separately
# Assay: qHTS for compounds that reverse cellular toxicity of Amyloid beta (A-beta) peptide in yeast: LOPAC Validation Assay (AID 720559);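 further: plate controls were DMSO for no effect and equimolar ferric chloride plus clioquinol rescue for full effect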
# Conditions: yeast expressing A-beta; series mostly up to 46.1 µM; growth rescue, positive = activation: at the top concentration
# Method in brief: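 Yeast cells expressing toxic A-beta were combined with pinned compounds in growth medium and incubated 48 hr at 30 C. Growth was read as absorbance at 600 nm and normalized to DMSO and to an equimolar FeCl3/clioquinol positive control.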
Compound,"growth rescue, positive = activation [%]",outcome
CC(NC(C)(C)C)C(=O)c1cccc(Cl)c1 (stereo not drawn),4.31,–
CN1C(=O)CCS(=O)(=O)C1c1ccc(Cl)cc1 (stereo not drawn),-2.93,–
CC(=O)N1CCN(c2ccc(OC[C@H]3CO[C@](Cn4ccnc4)(c4ccc(Cl)cc4Cl)O3)cc2)CC1,-48.1,–
CCC1(c2ccc(N)cc2)CCC(=O)NC1=O (stereo not drawn),0.448,–
CC(C)N(CCC(C(N)=O)(c1ccccc1)c1ccccn1)C(C)C (stereo not drawn),–,inactive
O=C(CCCN1CCC2(CC1)C(=O)NCN2c1ccccc1)c1ccc(F)cc1,-8.58,–
COc1ccc2c(c1OC)C(=O)O[C@H]2[C@@H]1c2cc3c(cc2CCN1C)OCO3,2.42,–
CCCCC/C=C\C/C=C\C/C=C\C/C=C\CCCC(=O)NCC(=O)O,3.34,–
Cc1ncsc1CCCl,-4.27,–
C=C(C)[C@H]1CN[C@H](C(=O)O)[C@H]1CC(=O)O,-1.26,–
CC(C)(C)NCC(O)c1ccccc1Cl (stereo not drawn),-4.42,–
O=c1[nH]oc2c1CCNC2,-2.12,–

# System: not listed separately
# Assay: qHTS for Activators of Parkin Expression: LOPAC Validation Assay (NLuc Reporter) (AID 720572;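 further: 0% = DMSO and 100% = positive control compound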)
# Conditions: Parkin promoter NanoLuc reporter cells, luminescence, percent of positive control, DMSO as zero; series mostly up to 46.1 µM; activation: at the top concentration
# Method in brief: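 Neuronal cells with a Parkin promoter-driven FLuc/NLuc coincidence reporter were treated 24 h at 37 C in 7-point dose response (LOPAC). NLuc luminescence read after FLuc; signals normalized to DMSO and positive control (100%).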
Compound,activation [%],outcome
CC(NC(C)(C)C)C(=O)c1cccc(Cl)c1 (stereo not drawn),3,–
CN1C(=O)CCS(=O)(=O)C1c1ccc(Cl)cc1 (stereo not drawn),-2.74,–
CCC1(c2ccc(N)cc2)CCC(=O)NC1=O (stereo not drawn),-3.49,–
CC(C)N(CCC(C(N)=O)(c1ccccc1)c1ccccn1)C(C)C (stereo not drawn),–,inactive
O=C(CCCN1CCC2(CC1)C(=O)NCN2c1ccccc1)c1ccc(F)cc1,-1.75,–
COc1ccc2c(c1OC)C(=O)O[C@H]2[C@@H]1c2cc3c(cc2CCN1C)OCO3,2.59,–
CCCCC/C=C\C/C=C\C/C=C\C/C=C\CCCC(=O)NCC(=O)O,-0.353,–
Cc1ncsc1CCCl,-1.76,–
C=C(C)[C@H]1CN[C@H](C(=O)O)[C@H]1CC(=O)O,0.513,–
CC(C)(C)NCC(O)c1ccccc1Cl (stereo not drawn),0.846,–
O=c1[nH]oc2c1CCNC2,1.22,–
